High-throughput results (PubChem)
Pf growth 48h: Primary qHTS for delayed death inhibitors of the malarial parasite plastid, 48 hour incubation; P. falciparum luciferase growth in erythrocytes, 48 h; Potency, µM (highest dose often 28.7 µM), without a hit: at the highest dose activity change, negative = inhibition, usual class: inhibitors; 5.9% of 310,000 active; AID 504832, 2011; further: potency means the concentration at half of the fitted maximal effect
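Erythrocytes infected with P. falciparum carrying an integrated firefly luciferase reporter (2% hematocrit, 0.1% parasitemia final) were exposed to compounds in RPMI 1640 with 0.5% Albumax at 37 C, 5% CO2. Growth inhibition was scored as reduced luminescence.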
Pf growth 96h: Primary qHTS for delayed death inhibitors of the malarial parasite plastid, 96 hour incubation; P. falciparum luciferase reporter growth, 96 h; Potency, µM (highest dose often 28.7 µM), for inactives: at the top dose activity change, negative = inhibition, actives largely listed as inhibitors; 6.9% of 320,000 active; AID 504834, 2011; further: potency means the concentration at half of the fitted maximal effect
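Cell-based qHTS: luciferase-tagged P. falciparum in erythrocytes (2% hematocrit, 0.05% parasitemia final) incubated with compounds for 96 hours, 37 C, 5% CO2; luciferase detection reagent then added and luminescence measured.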
FBPA Giardia inh: qHTS Assay for Inhibitors of Fructose-1,6-bisphosphate Aldolase from Giardia Lamblia; purified Giardia FBPA; A8B2U2; Potency, µM (series often up to 59.6 µM), without a hit: top-dose activity, negative = inhibition, most hits filed as inhibitors; 0.71% of 290,000 active; further: potency means the concentration at half of the fitted maximal effect; nearly all actives have a fitted effect of over 55% in size
Target sequence (A8B2U2 whole entry, looked up): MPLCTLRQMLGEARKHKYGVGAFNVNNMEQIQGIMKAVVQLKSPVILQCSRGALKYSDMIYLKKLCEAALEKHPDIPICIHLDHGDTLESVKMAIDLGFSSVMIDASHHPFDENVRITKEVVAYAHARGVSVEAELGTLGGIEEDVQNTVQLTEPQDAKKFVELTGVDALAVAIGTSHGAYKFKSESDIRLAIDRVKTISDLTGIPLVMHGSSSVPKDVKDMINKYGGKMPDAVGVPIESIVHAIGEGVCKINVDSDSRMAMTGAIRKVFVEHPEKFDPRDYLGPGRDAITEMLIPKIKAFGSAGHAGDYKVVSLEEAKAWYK
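40 nM FBPA preincubated 10 min at RT with compound (up to 57.5 uM final), then substrate plus GAPDH/TPI/NAD/arsenate coupling and diaphorase/resazurin added. Fluorescence read after 20 min at RT, 525/598 nm.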
HCMV inh: qHTS Assay for inhibitors of the human cytomegalovirus (HCMV); activity change, negative = inhibition, % at 57.5 µM; AID 1259415, 2018; HFF cells, HCMV-luciferase reporter, 72 h; stronger effect = lower value; 4.5% of 410,000 active; in the data active means activity change below about -60%; inconclusive means no clear call, values can overlap the other calls; inactive means above about -39%
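Two compound doses tested in HFFs infected with HCMV-luciferase, MOI 1 PFU/cell, 72 h at 37C. Lysate luminescence read with OneGlo; data normalized against buffer-only and 10uM Salinomycin inhibitor controls.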
Sm TGR inh: qHTS Assay for the Inhibitors of Schistosoma Mansoni Peroxiredoxins | Schistosoma mansoni thioredoxin glutathione reductase (TGR), Q962Y6 | purified TGR, DTNB reduction, TNB absorbance 405 nm | Potency, µM (top dose mostly 114 µM), for the others: at the top dose activity change, negative = inhibition, hits mostly inhibitors | 3% of 360,000 active; further: potency means the concentration at half of the fitted maximal effect; nearly all actives have a fitted effect of over 60% in size
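TGR 20 nM + NADPH 100 uM (dispensed conc.), cpd preinc 15 min RT; start with NADPH (500 uM addition) then DTNB (15 mM addition). Kinetic TNB absorbance, 405 nm filter. Four-parameter Hill fit across titration.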
Starred values were filed as active, the others as inactive; ? = inconclusive; / = not tested or not shown. Most compounds without a hit are left out; they make up all but 14% or so of the library. Unless noted, the call rests on the fitted dose curve; in most records, active means well fitted curve in the direction sought with a large enough effect; inconclusive means small, poorly fitted or top-dose-only effect, or another doubt; inactive means no such curve, though single readings can be large; an effect the other way counts as inactive or inconclusive. On the % scale 0 is the no-effect control and ±100 the full control effect.

SMILES	Pf growth 48h	Pf growth 96h	FBPA Giardia inh	HCMV inh	Sm TGR inh
CCOc1ccccc1OCCCCn1c(-c2ccc(Cl)cc2)nc2ccccc2c1=O	/	/	/	12.5	-3.2%
CC(=O)Nc1ccc(S(=O)(=O)N2CCc3cc4c(cc3C2)OCCCO4)cc1	3.1%	-9.3%	-5.9%	-21.0	-13.7%
COc1cccc(CNc2ccc(F)c(Cl)c2)c1OC	/	10.4µM*	-18.5%	?	-26.0%
CCCN1[C@@H]2c3ccc(-c4ccccc4)c(=O)n3C[C@@H]2[C@@H](CO)[C@@H]1C(=O)N[C@@H](C)c1ccccc1	/	/	/	6.8	/
CCc1ccc(N/C(N)=N/c2nc(CSc3ccccn3)cc(=O)[nH]2)cc1	?	?	-3.1%	-84.6*	6.4%
CSc1ccccc1NC(=O)CCS(=O)(=O)c1nc(-c2ccc3c(c2)OCO3)cc(C(F)(F)F)n1	/	/	/	-16.8	-23.9%
CCOCCCN(C(=O)Cn1nnc2ccccc21)C(C(=O)NCc1ccco1)c1ccncc1 (centres undefined)	-5.7%	?	-25.5%	-13.4	15.8µM*
CC(C)(C)n1nnnc1C(c1cccnc1)N1CCOCC1 (centres undefined)	-0.4%	24.9%	3.1%	29.3	4.4%
CC(C)NC(=O)COC(=O)/C=C/c1ccc(F)cc1	-17.8%	-14.7%	2.8%	-12.8	4.1%
O=C1CS/C(=N/N=C/c2ccccc2)N1Cc1ccco1	19.2%	41.7%	-0.5%	5.2	39.8µM*
COc1cccc(-c2nc(CS(=O)(=O)CC(=O)NCCc3cc(OC)ccc3OC)c(C)o2)c1	-28.5%	13.1µM*	-14.1%	11.4	?
Cc1cc(=O)n2nc(N3CCCC(C(=O)NC4CCC(C)CC4)C3)sc2n1 (centres undefined)	?	5.2%	/	-61.4*	3.5%
O=C(COC(=O)c1ccc(S(=O)(=O)N2CCCCC2)cc1)Nc1ccccc1Cl	26.4%	36.0%	/	-20.9	-0.3%
CCO[C@@H]1OC(C(=O)N2CCN(Cc3ccc4c(c3)OCO4)CC2)=C[C@H](C2CCCCC2)[C@H]1CCCO	?	0.928µM*	-19.3%	0.1	-22.4%
CCOC(=O)c1ccc(NC(=O)c2nc[nH]c2C(=O)NCCCCNC(=O)c2[nH]cnc2C(=O)Nc2ccc(C(=O)OCC)cc2)cc1	?	1.47µM*	/	-3.6	-6.6%
Cc1nc(N2CCOCC2)[nH]c(=O)c1[N+](=O)[O-]	10.4%	8.5%	1.0%	66.2	-15.3%
Cc1ccc2cc3cc(C(=O)NCCN4CCOCC4)oc3nc2c1	?	?	0.0%	61.3	3.3%
COc1ccc(-n2c(=O)[nH]c3cc(C(=O)NCCc4ccccc4)ccc3c2=O)cc1OC	?	10.2%	-1.8%	12.1	-5.9%
CC(=NNC(=S)N1CCN(c2ccccn2)CC1)c1ccccn1	/	/	/	-13.8	/
Cc1ccc(O)c(C(=O)c2cnc3c(c2)COc2ccccc2-3)c1	4.15µM*	?	-1.1%	-65.8*	-0.1%
COc1cc(OC)cc(-c2nnc(NC(=O)c3ccc4c(c3)OCCO4)o2)c1	12.1%	?	?	-61.0*	11.9%
CCc1cccc(OCC2Cn3c(nc4c3c(=O)n(C)c(=O)n4C)O2)c1 (centres undefined)	15.7%	?	10.5%	-9.7	-3.2%
COc1ccccc1Cn1c(SCC#N)nc2cc(C(=O)N3CCC4(CC3)OCCO4)ccc2c1=O	?	9.28µM*	-2.7%	-16.3	4.9%
CC1Cc2ccccc2N1Cc1cc(=O)c(OCC(=O)Nc2ccccc2)co1 (centres undefined)	9.28µM*	10.4µM*	/	-16.3	8.6%
COc1ccc([C@@H](C)C(=O)c2ccc(O)cc2O)cc1	/	/	0.9%	/	/
SMILES	Pf growth 48h	Pf growth 96h	FBPA Giardia inh	HCMV inh	Sm TGR inh
Cc1cc(NC(=O)c2cc3ccccc3o2)ccc1NC(=O)c1ccccc1	16.0%	-24.1%	-9.3%	9.4	8.9%
Brc1ccc(-c2csc3ncnc(-n4nnc5ccccc54)c23)cc1	-14.1%	?	1.6%	-67.8*	7.5%
C=CCN1C(c2ccc(Br)cc2)=CS/C1=C(/C#N)c1nnc(N2CCOCC2)n1-c1ccccc1	?	?	-5.0%	-79.5*	-4.9%
COc1ccc(-c2oc3ncnc(NCCCN(C)C)c3c2-c2ccc(OC)cc2)cc1	?	?	0.2%	-83.5*	8.1%
CC(OC(=O)CN1C(=O)NC2(CCCC2)C1=O)C(=O)c1ccccc1 (centres undefined)	8.3%	45.9%	/	-10.9	-7.2%
O=C(C1=NN[C@@H]2C(=O)N(c3cccc(C(F)(F)F)c3)C(=O)[C@H]12)C(c1ccccc1)c1ccccc1	0.0%	?	2.9%	20.3	1.5%
CCN1CCc2c(sc(NC(=O)c3ccc(S(=O)(=O)N(C)C4CCCCC4)cc3)c2C(N)=O)C1	/	/	/	?	-3.0%
CCn1cc(C(=O)N[C@H](C(=O)NC(C)(C)CO)C(C)C)c(=O)c2cc3c(cc21)OCO3	?	8.28µM*	7.7%	32.8	5.8%
Cc1cc2cc(CNC(=O)CCC(=O)O)ccc2[nH]1	60.3%	-3.9%	1.8%	-2.1	0.0%
CN(C)CCCN(C(=O)c1ccc(C(=O)c2ccccc2)cc1)c1nc2cc3c(cc2s1)OCCO3	?	?	/	-8.6	2.3%
Cc1cccc(N=C2Sc3nc4c(C)c(C)ccc4cc3CN2CCN2CCOCC2)c1	11.7µM*	7.38µM*	-7.6%	-6.9	-11.5%
C#CCNC(=O)C1=C[C@H](c2csc3ccccc23)[C@@H](CCCO)[C@H](OCC)O1	0.0%	?	-19.1%	12.1	-12.3%
CCOC(=O)c1c(C)[nH]c(C(=O)COC(=O)c2cc(C)oc2C)c1C	-2.2%	21.2%	/	-13.9	-12.4%
Cc1ccc(CNC(=O)c2cc(Cl)cc(Cl)c2)n1C	0.0%	-31.1%	-14.5%	-7.7	31.6µM*
Cc1ccc(NC(=O)CNc2ccccc2N2CCCC2=O)cc1S(=O)(=O)N1CCCCC1	10.4µM*	9.28µM*	/	46.8	-12.4%
CC1(C)CC2C1CCC1(C)OC1CCC2(C)O (centres undefined)	/	/	-2.1%	/	/
O=C(COC(=O)c1ccc(F)cc1)Nc1cc(S(=O)(=O)N2CCOCC2)ccc1N1CCCC1	-19.8%	-25.1%	0.8%	139.4	-11.7%
COCCCn1c(SCC(=O)NCc2ccco2)nc2sc3c(c2c1=O)CCC3	?	3.3%	-0.9%	-33.2	39.8µM*
CCCCN(CC)CCCNC(=O)c1cc2cc3ccc(OC)cc3nc2o1	?	3.7µM*	-7.5%	18.0	-8.0%
COc1ccc2c(c1)CC(C(=O)Nc1ccc(Br)c(C)c1)CO2 (centres undefined)	/	/	/	-16.4	-4.3%
Cc1ccc(NC(=S)Nc2cc(-c3ccccc3)[nH]n2)cc1Cl	?	28.4%	-0.8%	-71.9*	0.2%
COc1ccccc1NC(=O)CN1CCN(C2c3ccccc3-c3ccccc32)CC1	13.1µM*	-18.8%	-7.7%	-7.8	8.5%
CC(C)(C)CC(=O)Nc1cccc2c1CCCC2	/	-6.4%	0.5%	-23.9	-6.7%
